Assay outcomes (PubChem BioAssay)
DT40 TDP1 no CPT: qHTS for Inhibitors of human tyrosyl-DNA phosphodiesterase 1 (TDP1): qHTS in cells in absence of CPT; DT40 Tdp1-/- hTDP1 cells, no CPT, ATP luminescence, 48 h; actives 15% (n = 420,000); AID 686978, 2013; Potency, µM (highest dose often 46.2 µM), most hits filed as inhibitors; further: nearly all actives have a fitted effect of over 55% in size
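Stably hTDP1-transfected Tdp1-null chicken DT40 cells were treated with library compounds minus camptothecin and grown for at least 48 hr at 37 °C, after which cellular ATP was quantified by luminescence.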
HT1080 IDH1KD tx: HT-1080 IDH1 knockdown cell toxicity (counter line); Potency, µM (top dose mostly 46.1 µM), actives largely listed as cytotoxic; HT-1080 IDH1 knockdown viability, ATP luminescence, 48 h; actives 2% (n = 360,000)
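Using the IDH1-knockdown HT-1080 line run in the same batch and compound series as the NT line, viability after 48 h at 37 °C was determined by CellTiter-Glo luminescence and expressed as % activity.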
IL-1B inflam inh: blocks inflammasome-driven IL-1 beta release | THP-1 LPS/ATP IL-1B secretion, AlphaLISA, 16 h; active compounds read low | activity change, % at 57.5 µM | actives 4.7% (n = 360,000) | AID 743279; in the data active means activity change below about -50%; inconclusive means mostly about -30% to -49%
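Secreted IL-1B measured by AlphaLISA bead assay after 16 h compound exposure of THP-1 cells; compounds (final up to 57.5 uM) added 1 h before LPS (250 ng/mL) and ATP (1.25 mM) stimulation; lower signal means less secretion.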
ELG1 repair inh: ELG1-dependent DNA repair inhibition | HEK293T ELG1-luciferase reporter, luminescence, 16 h; DNA damage induced by 5-fluorouridine | Potency, µM (doses to about 46.1 µM), actives largely listed as inhibitors | actives 2.3% (n = 330,000); further: nearly all actives have a fitted effect of over 55% in size
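DMSO vehicle served as the neutral condition. Each well held 2,000 cells given 5-fluorouridine plus compound; after 16 hr at 37 °C/5% CO2, ONE-Glo was added and luciferase measured 30 min later.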
HT1080-NT tox: kills 2HG-producing HT-1080-NT fibrosarcoma cells; actives 1.6% (n = 360,000); Potency, µM (series often up to 46.1 µM), hits mostly cytotoxic; AID 686970; HT-1080-NT fibrosarcoma viability, CellTiter-Glo ATP luminescence, 48 h;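 further: NT is the 2HG producing partner of a matched IDH1 knockdown line; nearly all actives have a fitted effect of over 55% in size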
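Luminescent CellTiter-Glo readout after 48 hours of compound exposure at 37 degrees C defined viability of HT-1080-NT cells. Activity was normalized to DMSO wells and cell-free media wells; concentration-response curves were fitted and assigned curve classes.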
TDP1 cell CPT: growth inhibition of DT40 Tdp1-/-;hTDP1 cells with camptothecin (screen for TDP1 inhibitors); Potency, µM (doses to about 46.2 µM), actives largely listed as inhibitors; actives 12% (n = 420,000); AID 686979; chicken DT40 Tdp1-/-;hTDP1 cells + 20 nM CPT, ATP luminescence, 48 h; further: nearly all actives have a fitted effect of over 55% in size
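Cell growth measured by CellTiter-Glo luminescence after a minimum 48 h, 37 C compound exposure with 20 nM CPT in Tdp1-knockout DT40 cells stably expressing hTDP1, seeded 400/well; qHTS titration format.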
Hits are given with their value; – = inactive; ? = inconclusive; · = no result given; [ ] = another dose, or the depositor's remark. Hits are enriched below; roughly 19% of the tested compounds scored in any of these assays. Unless noted, the call rests on the fitted dose curve; in most records, active means well fitted curve in the direction sought with a large enough effect; inconclusive means small, poorly fitted or top-dose-only effect, or another doubt; inactive means no such curve, though single readings can be large; an effect the other way counts as inactive or inconclusive.

SMILES	DT40 TDP1 no CPT	HT1080 IDH1KD tx	IL-1B inflam inh	ELG1 repair inh	HT1080-NT tox	TDP1 cell CPT
CCCOc1ccc2oc(=O)c3c(c2c1)CCCN3C(=O)CN(C)Cc1ccccc1	21µM	–	–	?	–	?
CCC(Sc1nc2ccccc2c2nc(CCn3c(C)nc4ccccc43)nn12)C(=O)Nc1ccc(F)cc1 (configuration not stated)	2.31µM	·	·	·	·	?
COc1ccc(-c2nn(CCC#N)cc2C(=O)Nc2cccc(C(=O)O)c2)cc1OC	–	–	–	–	–	–
Cc1ccc(OCC(=O)Nc2ccc(S(=O)(=O)N(Cc3ccccc3)c3ccccc3)cc2)cc1	4.6µM	·	·	·	·	18µM
CCOc1cc(NC(=S)NCCc2ccccc2)c(OCC)cc1NC(C)=O	–	–	–	?	–	–
CC(=O)c1sc(NC(=O)c2ccc(F)c(S(=O)(=O)N3CCOCC3)c2)nc1C	–	–	–	–	–	–
Cc1ccc(NC(=O)c2ccc(CSc3ccccn3)cc2)c(O)c1	?	–	–	–	–	–
Cc1ccc(S(=O)(=O)N(CC(=O)Nc2cccnc2)c2cccc([N+](=O)[O-])c2)cc1	12µM	?	–	?	?	?
CC(C)C[C@H]1CNC(=S)N1CC1CCCN1C[C@H](CC(C)C)N1C[C@H](CC(C)C)N(CCc2ccccc2)C1=S (some centres not stated)	5.8µM	–	–	·	–	8.2µM
CCCN(CC1CC1)c1nc(N)c2c(N)nc(OC)cc2c1C#N	23µM	–	–	–	–	16µM
O=C(NCC(c1cccs1)N1CCOCC1)c1ccc(OCc2ccccc2)cc1 (configuration not stated)	20.6µM	–	–	–	–	14.6µM
CC12CCC3C(=CCc4cc(O)ccc43)C1CC(=NO)C2O (configuration not stated)	?	–	–	·	–	–
Cc1ccc(S(=O)(=O)NCc2ccc(C(=O)N3CCN(Cc4ccccc4)CC3)cc2)cc1	?	–	-79	?	?	?
COc1ccccc1C(CC(=O)Nc1nccs1)c1ccco1 (configuration not stated)	15µM	–	–	–	–	?
Cc1ccc(Cn2ncc3c(N4CCN(c5ccccc5C)CC4)ncnc32)cc1	16µM	–	?	?	–	23µM
COc1cccc(NC(=O)C(=O)NCC2CCCN2S(=O)(=O)c2cccs2)c1 (configuration not stated)	–	–	–	·	–	–
O=C(CN1CCC(n2cnc3cc(F)ccc32)CC1)Nc1ccccc1Br	?	–	–	–	–	–
Cc1ccc(NC(=O)CN2C(=S)NC(C)(C)CC2C)cc1Cl (configuration not stated)	?	–	–	–	–	?
COc1cc(/C=C2\SC(=S)N(CCC(=O)Nc3cccc(O)c3)C2=O)cc(OC)c1OC	16µM	?	-98	?	?	?
COc1cc(C)ccc1OCCCn1c(-c2ccc(Cl)cc2)nc2ccccc2c1=O	–	·	·	·	·	–
COc1ccc(/C=C/C(=O)N2CCN(c3ccccn3)CC2)c(OC)c1OC	?	–	–	?	–	?
COc1ccccc1CNc1nc(-c2ccccc2CO)c2sccc2n1	?	–	–	·	–	?
O=C(c1ccccc1C(F)(F)F)N1CCOc2c(cc(-c3nc4ccccc4s3)cc2OC2CCOC2)C1 (configuration not stated)	–	·	·	·	·	–[9.04 µM]
Cc1snc(S(=O)(=O)/C(C#N)=N/Nc2cccc(C(F)(F)F)c2)c1C#N	?	–	–	–	–	16µM
CC(C)(C)S(=O)N1Cc2cc(=O)n(Cc3ccccc3)c(CCO)c2[C@H]1CCO (some centres not stated)	?	–	?	·	–	?
SMILES	DT40 TDP1 no CPT	HT1080 IDH1KD tx	IL-1B inflam inh	ELG1 repair inh	HT1080-NT tox	TDP1 cell CPT
O=C(CCc1nc(-c2ccccc2F)no1)NCCN1CCN(Cc2ccccc2)CC1	?	–	–	?	–	18.4µM
COc1ccc(C(=O)N/N=C/c2cccc3cccnc23)cc1	4.6µM	?	–	–	–	4.1µM
CC1Cc2ccccc2N1S(=O)(=O)c1cccc(C(=O)NCc2ccco2)c1 (configuration not stated)	–	–	–	–	–	–
O=C(CC1(O)C(=O)Nc2cc(Cl)cc(Cl)c21)c1ccccc1O (configuration not stated)	?	?	-80	–	?	?
O=C(Cc1ccc(-n2c(=O)c3ccccc3n(Cc3ccc(F)cc3)c2=O)cc1)NCC1CCCO1 (configuration not stated)	?	–	–	10µM	–	–
O=C(CN1C(=O)C2CCCCN2c2ccc(C(=O)N3CCCC3)cc21)NCc1ccc(F)cc1 (configuration not stated)	–	·	·	·	·	–
COc1ccc(OC)c(NC(=O)Nc2ccccc2C)c1	–	–	–	–	–	–
CCOc1ccc(C(=O)NCC(=O)NCC(c2ccco2)N2CCCCC2)cc1 (configuration not stated)	–	–	–	?	–	–
CC(C)(O)C1CC[C@@]2(C)C3CCC4[C@@]5(C)CCCC(C)(C)C5C(O)C[C@]4(C)[C@]3(C)CC[C@@H]12 (some centres not stated)	–	·	·	·	·	–
CCC(C)C(NS(=O)(=O)c1ccc(C)cc1)C(=O)N1CCOCCOCCOCC1 (configuration not stated)	–	–	–	–	–	?
CC1(C(=O)NCCCN2CCCC2=O)CCN1CCc1ccccc1 (configuration not stated)	–	?	–	·	–	–
O=C(COC(=O)CN1C(=O)C2CCCCC2C1=O)NCc1ccc(Cl)cc1Cl (configuration not stated)	–	–	–	–	–[9.24 µM]	–
O=C(CC(=O)NCCc1ccccc1)NCCc1ccccc1	–	–	–	–	–	–
Cc1cnc(SCc2ccc(Cl)cc2Cl)[nH]c1=O	20.6µM	–	–	–	–	?
O=C(C1=C(O)C(=O)N(CC2CCCO2)C1c1ccccc1)c1ccco1 (configuration not stated)	–	–	–	–	–	–
C=CCN(CC=C)C(=O)c1cccc(S(=O)(=O)N2c3ccccc3CC2C)c1 (configuration not stated)	16µM	–	–	?	–	16µM
CCN1CCCC1CNC(=O)c1cnn(-c2nccc(-c3ccccc3OC)n2)c1-c1ccco1 (configuration not stated)	7.3µM	·	·	·	·	?
COc1ccc(C2CC(=O)c3cc(-c4nc(-c5cccc([N+](=O)[O-])c5)cs4)c(=O)n(-c4cccc(C)c4)c3C2)cc1 (configuration not stated)	–	·	·	·	·	–
COc1cc(C(=O)NCC(c2cccs2)N2CCOCC2)ccc1OCc1ccc(Cl)cc1 (configuration not stated)	3.66µM	?	?	·	–	6.51µM
CSc1ccc(/C=C2\C=C(C(O)c3ccc(SC)cc3)c3ccccc32)cc1 (configuration not stated)	10µM	·	·	·	·	10µM
CN(C)CCCN(C(=O)c1ccc(C(=O)c2ccccc2)cc1)c1nc2cc3c(cc2s1)OCCO3	–	?	-64	–	?	–
CCc1ccc(O)c(CNCCNCc2cc(CC)ccc2O)c1	16µM	–	–	?	–	23µM
COC(=O)c1cc(S(=O)(=O)NCCc2ccc(Cl)cc2)c[nH]1	12µM	–	–	?	–	18µM
CC1CCC(NC(=O)CCCn2sc3ccccc3c2=O)CC1 (configuration not stated)	?	–	–	–	–	?
